Laboratory results published in ChEMBL document CHEMBL3988442, “University of Dundee, Small-Polar-MMV Screening Library” (2021).
Out of some 48,000 compounds screened, about 13,000 (27%) showed an effect of 50% or more. The list shows a part of the results.

test system: Wolbachia pipientis; assay: Anti-Wolbachia Cell-Based Screen; format: functional; parameters: scale not given: in the data most compounds retested in dose-response had high values; settings: 5 µM

Structure (SMILES) | Percent Effect [%]
CCc1ccc(C(=O)N2CCCC2c2c(C)nn(C)c2OC)o1 (stereo not drawn) | 54.64
CCc1cc(C(=O)NCC2CCN(Cc3ccncc3)CC2)on1 | 4.058
CCc1nc(CN2CCN(C(=O)COCc3ccccc3)CC2)no1 | 16.69
CN(C)C(=O)COC[C@]12COC[C@H]1CN(Cc1ccccc1)C2.O=C(O)C(F)(F)F | 108.4
CC(Cn1cccn1)NC(=O)NCc1ccc(S(C)(=O)=O)cc1 (stereo not drawn) | 102.2
CC(C)c1ccc(OCCC(=O)NCCC(=O)N(C)C)cc1 | 5.568
CCN1CCC(Cn2ccc3c(OC)c(OC)ccc3c2=O)C1 (stereo not drawn) | -8.791
O=C1CC(c2ccncc2)C2(CCN(CCO)CC2)N1 (stereo not drawn) | -11.83
O=C(c1cccnc1SCc1ccccc1)N1CC[C@@H](O)C1 | 159.2
Cc1ccc(C)c(OCc2cc(C(=O)N(C)CC(O)CO)no2)c1 (stereo not drawn) | -202.7
CCC(=O)NC(C)c1ccccc1C (stereo not drawn) | 111
CCOc1ccc(CC(CNC(=O)c2ccoc2C)C(N)=O)cc1 (stereo not drawn) | -14.81
CC(C#N)CN(C)C(=O)CCNC(=O)OCC(F)(F)F (stereo not drawn) | 112.9
CCn1ncnc1C(C)Nc1cc(C)c2ccc(SC)cc2n1 (stereo not drawn) | -5.818
CCN(CCc1nc2cc(C)ccc2[nH]1)C(=O)[C@@H](N)COC | 2.321
CNC(=O)NC(=O)CNc1cc(C(=O)OC)cc(C(F)(F)F)c1 | 1.326
CN(C)C(=O)COCc1ncn2c1CN(c1ncc(F)cn1)CCC2 | 5.015
N#Cc1cccnc1N1CCCN(CC(=O)N2CCNC(=O)C2)CC1 | -3.438
Cl.c1cnc(Nc2cc(CCC3CCCNC3)ccn2)cn1 (stereo not drawn) | 75.77
FC(F)(F)c1ccc(-c2n[nH]c3c2CN(CC2CCOC2)CC3)cc1 (stereo not drawn) | 2.824
COc1ccc(C2(CNC(C)c3nnc(C)o3)CCCCC2)cc1 (stereo not drawn) | -5.469

Structure (SMILES) | Percent Effect [%]
CC(=O)N[C@H]1C[C@@H](c2nc(-c3ccc4c(c3)OCO4)no2)N(C)C1 | -4.728
Cn1cnc(S(=O)(=O)NCC2(O)CCOc3ccccc32)c1 (stereo not drawn) | -16.89
O=C(c1csc(-c2ccco2)n1)N(CC1CCOC1)C1CC1 (stereo not drawn) | -4.102
CCC1CCCN(C(=O)Cc2csc(-c3ncccn3)n2)C1 (stereo not drawn) | -10.41
CCOC(=O)N1CCN(C(=O)Cc2c(C)nc(C)[nH]c2=O)CC1 | -14.69
COc1cc(CNC(=O)N2CCCC2c2cc(C)no2)ccn1 (stereo not drawn) | -13.9
CCOc1ccccc1-c1noc(CN2CC(n3cccn3)C2)n1 | -3.661
Cc1nnc(NC(=O)NCc2cccnc2N(C)C)s1 | 4.263
CSCC[C@@H](CO)Nc1ccc(-c2nc(-c3ccccc3C)no2)cn1 | 8.283
CN(Cc1ccc(F)cc1)Cc1nc(-c2cnccn2)no1 | -0.4176
Cn1nc(C2CCN(CC(=O)NC3CC3)CC2)n(-c2ccccc2)c1=O | 1.77
O=C(NCC1CCCN(Cc2cccc3nonc23)C1)c1ccc[nH]1 (stereo not drawn) | 22.2
CC(CNC(=O)CCCc1ccccn1)c1ccsc1 (stereo not drawn) | 1.971
Cc1cccnc1NC(=O)C1CCCN(c2cccc(C(F)(F)F)n2)C1 (stereo not drawn) | 9.755
COCc1n[nH]/c(=N\C(=O)c2c3c(nc4onc(C)c24)CCC3)s1 | 76.74
Cc1nnc(CN2CCC(Oc3ccc(C)c(C)c3)CC2)o1 | -18.16
O=C(NCCNc1ncccn1)NCc1cccc(OC(F)F)c1 | -1.067
CN(Cc1ccncc1)C1CC2(CCN(C(=O)c3ccnnc3)CC2)C1 | 2.338
O[C@@H]1CN(Cc2cccnc2)C[C@H]1Oc1ccccc1 | 103.4
Cc1ccc(C(=O)Nc2ccc3c(c2)N(C)CCN(C)C3)c(=O)[nH]1 | 112.4
CN(C(=O)C1CCCC1)C(c1cccc(F)c1)c1ccccn1 (stereo not drawn) | 96.46

Structure (SMILES) | Percent Effect [%]
CCc1n[nH]c(C(=O)NCCn2ccc(C)n2)c1C | 161.5
O=C(NCC1CCOCC1)c1cc(-c2ccncc2)c2cnccc2n1 | 108.8
Cc1ccc(C(=O)N2CCN(c3ncnc4nc(N)ccc34)CC2)o1 | -4.077
Fc1ccccc1CN1CCC(c2noc(-c3ccccn3)n2)CC1 | 178
Cc1nccn1-c1cccc(C2CCCN(C3CCCC3)C2)n1 (stereo not drawn) | 98.22
CCOC(=O)CN1C(=O)CN(S(C)(=O)=O)CCC(OC)c2ccccc21 (stereo not drawn) | 83.87
Cc1nc(-c2ccsc2)ccc1C(=O)O | -6.285
COCC1CN(S(=O)(=O)c2ccc(C)cc2)Cc2c1cnn2C.O=C(O)C(F)(F)F (stereo not drawn) | 14.09
COc1cc(F)c(C(=O)NCc2cc(C)on2)c(F)c1 | -19.16
Cc1ccc(C(=O)N2CCN(CCC(C)(C)C)CC2)c(=O)[nH]1 | -8.325
CC(O)(CNC(=O)NCc1cccc(-n2cncn2)c1)c1ccco1 (stereo not drawn) | 22.01
CC(C)(C)C1CCC(NCCN2CCOCC2)CC1 (stereo not drawn) | -13.34
O=C(c1ccccn1)N1CCC(c2nc(O)cc(-c3ccncc3)n2)C1 (stereo not drawn) | 109.3
O=C1OC2(CCNCC2)CN1CC(=O)N1CCCC1c1ccco1 (stereo not drawn) | -0.7494
Fc1cccc(-c2nnn3c2COC(CNc2ncccn2)C3)c1 (stereo not drawn) | -1.841
O=C(CSc1ccc2c(c1)OCCO2)NS(=O)(=O)c1ccccc1 | -10.89
Cc1ccc(-c2nnc(CCC(=O)NCc3cn(C)nc3C)o2)s1 | -9.163
CC(=O)N1CCCC(Cc2cnc(-c3c(C)nn(C)c3C)cn2)C1 (stereo not drawn) | 146.7
CC(C)CC(CCO)CNC(=O)N1CCCC1(C)C (stereo not drawn) | -11.2
CCCc1ccc(CN2CCN(C(=O)N(C)C)[C@@H]3CS(=O)(=O)C[C@@H]32)o1 | 6.47
CCn1nc(C)c(C(C)NC(=O)c2cccc(NCC(=O)O)c2)c1C (stereo not drawn) | -10.01
